Assay results from PubChem BioAssay.
Records with an inconclusive call do not appear. Calls of active or inactive are those of the source.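 How the source made its calls, unless noted: active means inhibition above 54%, about 3 SD of non-fluorescent compounds; inactive means the rest.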 Peptide text beside a SMILES is read from it. * marks the point of attachment. Boc = CC(C)(C)OC(=O)*; OBn = c1ccc(CO*)cc1

Legend:
[1] = rapamycin-like changes in RPL19A-GFP expression – cell-based, S. cerevisiae, multiplex flow cytometry, primary screen (AID 1862; in the data active means percent of DMSO control GFP below about 86%;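 further: lower values mimic rapamycin by blocking the RPL19A rise seen in DMSO cells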); details: S. cerevisiae RPL19A-GFP strain, flow cytometry fluorescence, 3 h; at 10 µM; stronger effect = lower value
[2] = TOR pathway GLN3 branch reporter MEP2-GFP changes – S. cerevisiae, multiplex flow cytometry, primary screen (AID 1867;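 active means GFP response, as percent of the DMSO control, above the screen-wide mean plus 3 SD, about 139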;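 further: median GFP channel fluorescence of barcode-gated MEP2-GFP cells measured by flow cytometry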); details: S. cerevisiae MEP2-GFP strain, 3 h, at 10 µM, stronger effect = higher value, 100% means same as DMSO wells
[3] = TOR pathway RTG branch CIT2 reporter changes – S. cerevisiae, GFP fusion, multiplex flow cytometry, primary screen (AID 1870;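 active means percent response above a set limit, the screen-wide mean plus 3 SD, cut at about 130% in these data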;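 further: barcoded CIT2-GFP strain pooled with four other GFP strains with rapamycin as positive control; median GFP fluorescence per well over plate mean of DMSO wells so 100% = DMSO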); details: S. cerevisiae CIT2-GFP expression, 3 h, at 10 µM, stronger effect = higher value
[4] = TOR pathway LAP4-GFP level changes – S. cerevisiae, multiplex flow cytometry, primary screen (AID 1873;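 active means GFP signal, as percent of the solvent control, above the screen mean plus 3 SD, about 149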); details: S. cerevisiae LAP4-GFP expression, 3 h, at 10 µM, stronger effect = higher value
[5] = yeast AGP1-GFP level changes, GLN3 branch – cell-based, multiplex flow cytometry, S. cerevisiae, primary screen (AID 1887;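 active means GFP signal above the screen-wide mean plus 3 SD, that is over about 124.5% of the solvent control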;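 further: AGP1-GFP fusion strain of S. cerevisiae within a five-strain barcoded multiplex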); details: 3 h, at 10 µM, stronger effect = higher value
[6] = reduced mouse 2C T cell binding to pMHC/ICAM-1 vesicles – MLPCN validation set, flow cytometry, LFA-1/ICAM-1 modulator project, pilot screen (AID 2523;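 active means response below a set limit, under 55% cells CD8-positive and vesicle-bound, and CD8 cells' 90th-percentile brightness under 279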;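 on vesicle binding response: mean PE anti-B7-1 fluorescence of CD8+ cells relative to row control; 100% = QL9-loaded vesicles with DMSO vehicle in the same plate row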); details: 2C mouse CD8+ T cells, at 7 µM, stronger effect = lower value; double positive events: measured here: CD8+/vesicle+ event percentage
[7] = molecular target: Integrin beta-1 (Homo sapiens) + Integrin alpha-4 (Homo sapiens) (UniProt P13612+P05556); assay: alpha4beta1 integrin LIBS antibody binding reduction – U937 cells, HUTS-21 mAb, flow cytometry, validation set, VLA-4 allosteric modulator project, pilot screen (AID 2674;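 active means inhibition above 50%, about 3 SD of the validation set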;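 further: antibody binding induced by the VLA-4 ligand LDV present at three times its Kd; 0% = LDV ligand with antibody and no compound and 100% = antibody without LDV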); details: HUTS-21 LIBS mAb binding, at 6.7 µM, stronger effect = higher value, binding induced by LDV ligand
Sequence of Integrin beta-1 (Homo sapiens) + Integrin alpha-4 (Homo sapiens) (P05556 whole entry, looked up): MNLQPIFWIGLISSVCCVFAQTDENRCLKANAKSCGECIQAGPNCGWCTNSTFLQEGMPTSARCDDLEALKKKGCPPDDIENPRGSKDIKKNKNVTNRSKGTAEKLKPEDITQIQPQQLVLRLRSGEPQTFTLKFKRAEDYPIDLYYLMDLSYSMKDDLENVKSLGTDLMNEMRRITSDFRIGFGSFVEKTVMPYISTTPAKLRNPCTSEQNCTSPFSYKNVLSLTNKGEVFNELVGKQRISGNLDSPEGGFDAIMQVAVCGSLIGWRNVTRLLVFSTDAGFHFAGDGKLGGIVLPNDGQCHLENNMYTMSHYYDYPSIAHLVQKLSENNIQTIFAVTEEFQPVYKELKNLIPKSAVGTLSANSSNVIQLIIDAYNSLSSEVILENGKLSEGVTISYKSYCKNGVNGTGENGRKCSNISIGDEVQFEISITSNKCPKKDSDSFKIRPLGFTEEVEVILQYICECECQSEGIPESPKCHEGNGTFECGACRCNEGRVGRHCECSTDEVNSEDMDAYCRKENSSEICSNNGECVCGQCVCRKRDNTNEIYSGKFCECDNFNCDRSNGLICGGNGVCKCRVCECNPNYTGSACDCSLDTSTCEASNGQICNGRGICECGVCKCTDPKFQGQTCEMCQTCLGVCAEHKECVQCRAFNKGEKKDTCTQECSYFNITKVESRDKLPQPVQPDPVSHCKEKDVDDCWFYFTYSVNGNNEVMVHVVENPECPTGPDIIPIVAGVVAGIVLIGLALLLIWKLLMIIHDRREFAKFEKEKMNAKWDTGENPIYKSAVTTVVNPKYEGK
Sequence of Integrin beta-1 (Homo sapiens) + Integrin alpha-4 (Homo sapiens) (P13612 whole entry, looked up): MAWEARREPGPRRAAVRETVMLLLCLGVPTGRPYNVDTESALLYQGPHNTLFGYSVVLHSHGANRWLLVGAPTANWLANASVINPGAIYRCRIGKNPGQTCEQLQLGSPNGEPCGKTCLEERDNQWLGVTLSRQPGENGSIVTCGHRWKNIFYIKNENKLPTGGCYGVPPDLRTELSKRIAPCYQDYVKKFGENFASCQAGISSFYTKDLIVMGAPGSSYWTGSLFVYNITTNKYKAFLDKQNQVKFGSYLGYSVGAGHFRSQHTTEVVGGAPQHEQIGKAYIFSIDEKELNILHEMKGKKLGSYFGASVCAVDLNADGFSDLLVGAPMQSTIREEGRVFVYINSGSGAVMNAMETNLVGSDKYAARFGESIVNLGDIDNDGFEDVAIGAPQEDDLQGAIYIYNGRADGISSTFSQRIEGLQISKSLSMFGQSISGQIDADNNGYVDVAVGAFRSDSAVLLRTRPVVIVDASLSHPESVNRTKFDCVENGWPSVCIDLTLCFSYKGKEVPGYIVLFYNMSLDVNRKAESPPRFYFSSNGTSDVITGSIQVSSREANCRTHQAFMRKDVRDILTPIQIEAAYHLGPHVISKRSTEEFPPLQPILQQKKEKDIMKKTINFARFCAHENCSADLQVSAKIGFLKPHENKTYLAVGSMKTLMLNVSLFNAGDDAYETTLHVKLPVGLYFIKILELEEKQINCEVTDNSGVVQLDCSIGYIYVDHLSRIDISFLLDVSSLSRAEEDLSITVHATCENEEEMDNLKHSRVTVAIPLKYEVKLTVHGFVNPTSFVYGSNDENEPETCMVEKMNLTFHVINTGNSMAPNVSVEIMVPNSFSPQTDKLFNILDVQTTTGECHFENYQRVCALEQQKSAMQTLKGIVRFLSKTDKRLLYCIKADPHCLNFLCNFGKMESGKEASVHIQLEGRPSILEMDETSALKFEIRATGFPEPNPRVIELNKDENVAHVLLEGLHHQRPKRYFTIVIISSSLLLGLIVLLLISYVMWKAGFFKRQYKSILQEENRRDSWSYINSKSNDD

[8] = calorie-restriction mimetic ROS inhibitors, yeast – validation compound set, pilot screen (AID 2706;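 active means superoxide response below 65% of plate, a cut near 3 SD across the whole screen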;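 further: yeast exposed to compound for one week at 30 degrees C before staining; 100% = mean of all compound wells on the same plate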); details: S. cerevisiae aging, superoxide DHE fluorescence; at 10 µM, stronger effect = lower value
[9] = molecular target: Beta-adrenergic receptor kinase 1 (Homo sapiens) (UniProt P25098); assay: GRK2 binders displacing RNA aptamer, biochemical, validation, human GRK2, bead flow cytometry (AID 488806;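 active means aptamer binding inhibition above 30%, about 3 SD of noise from non-fluorescent compounds; inactive means inhibition at or below 30%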); details: bead-bound GRK2, FAM-aptamer displacement, at 10 µM, stronger effect = higher value
Sequence of Beta-adrenergic receptor kinase 1 (Homo sapiens) (P25098 whole entry, looked up, the tested form may be a part): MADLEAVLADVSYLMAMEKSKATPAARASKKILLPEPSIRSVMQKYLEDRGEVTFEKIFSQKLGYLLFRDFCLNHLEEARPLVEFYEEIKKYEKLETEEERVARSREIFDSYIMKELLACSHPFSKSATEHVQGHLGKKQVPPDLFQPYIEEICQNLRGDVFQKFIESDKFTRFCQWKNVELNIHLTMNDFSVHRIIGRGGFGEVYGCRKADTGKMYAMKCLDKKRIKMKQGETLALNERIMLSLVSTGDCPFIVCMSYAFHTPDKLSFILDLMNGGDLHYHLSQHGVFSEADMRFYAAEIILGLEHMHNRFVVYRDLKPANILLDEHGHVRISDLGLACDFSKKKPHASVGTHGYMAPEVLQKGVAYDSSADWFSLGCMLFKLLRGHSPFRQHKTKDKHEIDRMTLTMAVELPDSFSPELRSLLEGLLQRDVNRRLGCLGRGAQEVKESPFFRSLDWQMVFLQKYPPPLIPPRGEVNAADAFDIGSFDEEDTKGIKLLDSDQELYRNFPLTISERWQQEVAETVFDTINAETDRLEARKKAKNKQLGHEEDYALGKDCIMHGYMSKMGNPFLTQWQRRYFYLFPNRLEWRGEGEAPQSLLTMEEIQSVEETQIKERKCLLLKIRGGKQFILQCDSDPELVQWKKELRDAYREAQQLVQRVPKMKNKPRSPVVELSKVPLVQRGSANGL

[10] = molecular target: AP-2 complex subunit beta (Homo sapiens) (UniProt P63010); assay: beta-arrestin/AP2 interaction blockers – biochemical, validation set, GST-AP2 beads, flow cytometry, pilot screen (AID 504541); details: FITC arrestin peptide, at 10 µM, stronger effect = higher value, AP2 beta2 appendage fragment, R879A mutant;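 further: AP2 carries R879A mutation and is captured from E. coli lysate; bead-bound FITC arrestin peptide fluorescence measuring arrestin peptide binding to AP2; 0% = DMSO wells and 100% = excess unlabeled arrestin peptide control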
Sequence of AP-2 complex subunit beta (Homo sapiens) (P63010 whole entry, looked up, the tested form may be a part, one chain of several): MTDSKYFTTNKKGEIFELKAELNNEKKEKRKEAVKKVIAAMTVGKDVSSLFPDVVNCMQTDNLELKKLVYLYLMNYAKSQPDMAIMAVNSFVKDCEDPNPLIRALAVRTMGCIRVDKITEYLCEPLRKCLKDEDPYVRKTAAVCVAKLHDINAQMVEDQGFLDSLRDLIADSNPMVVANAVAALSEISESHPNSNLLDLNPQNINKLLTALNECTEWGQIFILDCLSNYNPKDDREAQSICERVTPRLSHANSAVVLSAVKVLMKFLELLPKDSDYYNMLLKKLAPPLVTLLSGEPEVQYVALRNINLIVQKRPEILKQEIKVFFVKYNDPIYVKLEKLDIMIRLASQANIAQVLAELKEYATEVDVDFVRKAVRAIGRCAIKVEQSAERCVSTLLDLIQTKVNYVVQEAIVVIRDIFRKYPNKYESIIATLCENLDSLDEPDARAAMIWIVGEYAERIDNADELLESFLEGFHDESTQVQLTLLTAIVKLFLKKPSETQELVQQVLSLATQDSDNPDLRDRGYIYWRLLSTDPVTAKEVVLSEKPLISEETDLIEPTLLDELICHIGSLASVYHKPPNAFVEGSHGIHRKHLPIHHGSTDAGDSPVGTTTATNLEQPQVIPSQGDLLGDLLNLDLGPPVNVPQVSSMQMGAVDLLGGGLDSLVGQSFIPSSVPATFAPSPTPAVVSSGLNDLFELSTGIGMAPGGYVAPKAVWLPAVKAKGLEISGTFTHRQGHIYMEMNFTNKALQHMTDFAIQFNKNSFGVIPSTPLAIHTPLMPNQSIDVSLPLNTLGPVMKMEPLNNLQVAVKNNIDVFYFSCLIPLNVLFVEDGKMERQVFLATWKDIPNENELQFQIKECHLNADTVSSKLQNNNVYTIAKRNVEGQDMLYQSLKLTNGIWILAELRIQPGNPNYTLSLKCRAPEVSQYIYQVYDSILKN

[11] = cytosolic pH regulators acting via V-ATPase – S. cerevisiae, pHLuorin, HTS validation (AID 504600; in the data active means response above about 15%;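 further: plate controls were DMSO for no effect and reference compound for full effect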); details: V-ATPase proton transport, at 10 µM, stronger effect = higher value
[12] = system: anti-desmoglein-3 scFv antibody binding to human DSG3; assay: blockers of pathogenic pemphigus antibody–desmoglein-3 binding – biochemical, validation compound set, bead-based, flow cytometry, pilot screen (AID 588368;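 active means binding below the plate cutoff, the plate median minus 3 SD, with a reading above zero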;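 further: signal is the median channel fluorescence of bead-bound GFP antibody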); details: Protein G beads, DSG3-Fc, scFv-GFP binding, at 10 µM, stronger effect = lower value
[13] = Nile Red efflux blockade in pump-expressing yeast – validation compound set, multiplex, phenotypic, pilot screen (AID 588506;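 active means efflux inhibition above 0.42, the validation set average plus 4 SD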;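 further: Nile Red retained in cells so higher fluorescence means more efflux inhibition; 0 = negative control wells and 1 = enniatin B 25 µM full block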); details: S. cerevisiae pump-expressing triplex, Nile Red efflux flow cytometry; at 10 µM; stronger effect = higher value; the pumps come from Candida albicans
[14] = molecular target: ATP-binding cassette sub-family B member 6 (Homo sapiens) (UniProt Q9NP58); assay: blockers of ABCB6-driven porphyrin uptake – K562-ABCB6 cells, flow cytometry, validation set, pilot screen (AID 588550;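 active means inhibition above the screen-wide mean plus 3 SD, about 51%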;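 further: 0% = DMSO wells and 100% = benzethonium chloride 70 µM positive control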); details: K562-ABCB6 porphyrin accumulation, 1 h, at 10 µM, stronger effect = higher value
Sequence of ATP-binding cassette sub-family B member 6 (Homo sapiens) (Q9NP58 whole entry, looked up): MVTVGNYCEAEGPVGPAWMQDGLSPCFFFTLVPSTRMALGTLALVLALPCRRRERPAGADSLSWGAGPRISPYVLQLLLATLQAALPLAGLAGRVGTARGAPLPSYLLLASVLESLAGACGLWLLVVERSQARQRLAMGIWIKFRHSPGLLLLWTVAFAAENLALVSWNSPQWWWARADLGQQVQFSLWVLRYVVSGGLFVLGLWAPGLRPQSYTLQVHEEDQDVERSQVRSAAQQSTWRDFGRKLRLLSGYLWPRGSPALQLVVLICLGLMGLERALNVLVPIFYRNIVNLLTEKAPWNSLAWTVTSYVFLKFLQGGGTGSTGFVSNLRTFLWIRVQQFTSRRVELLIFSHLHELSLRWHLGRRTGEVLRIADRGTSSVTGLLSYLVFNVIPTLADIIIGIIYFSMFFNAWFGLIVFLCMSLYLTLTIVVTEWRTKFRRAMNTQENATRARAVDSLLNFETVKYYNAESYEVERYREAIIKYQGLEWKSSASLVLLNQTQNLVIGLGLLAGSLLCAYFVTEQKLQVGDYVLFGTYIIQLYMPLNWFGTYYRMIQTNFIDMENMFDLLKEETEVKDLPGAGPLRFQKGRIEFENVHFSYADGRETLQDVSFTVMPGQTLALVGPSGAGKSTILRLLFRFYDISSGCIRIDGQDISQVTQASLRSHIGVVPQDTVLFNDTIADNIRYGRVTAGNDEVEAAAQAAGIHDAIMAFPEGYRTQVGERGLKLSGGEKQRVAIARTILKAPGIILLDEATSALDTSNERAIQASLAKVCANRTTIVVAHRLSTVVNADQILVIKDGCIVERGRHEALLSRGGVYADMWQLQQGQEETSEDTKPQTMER

[15] = AML differentiation inducers, ER-HoxA9 marrow cells – cell-based, GFP/MAC1 double positive, flow cytometry, validation set, primary screen (AID 588685;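 active means differentiation response of at least 50%, scaled between solvent and reference control, from cells with both markers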;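 further: compound exposure lasts four days before antibody staining and flow analysis; 0% = DMSO wells and 100% = 5 µM fulvestrant positive control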); details: stronger effect = higher value, normalized: vehicle 0, fulvestrant 100

SMILES	percent of DMSO control GFP [1]	GFP response vs DMSO [2]	percent response of DMSO control [3]	GFP response vs DMSO [4]	GFP response, % of DMSO [5]	double positive events [6] [%]	vesicle binding response [6]	inhibition [7]	superoxide response (% of plate) [8]	aptamer binding inhibition [9]	inhibition [10]	response [11]	binding (% of control) [12]	efflux inhibition (fraction of control) [13]	inhibition [14]	differentiation response [15]
CN1CCC(OC(c2ccccc2)c2ccccc2)CC1	104% (inactive)	105% (inactive)	104% (inactive)	105% (inactive)	104% (inactive)	66.3	186% (inactive)	7.22% (inactive)	95.8% (inactive)	3% (inactive)	-2.62% (inactive)	1.48% (inactive)	102% (inactive)	0.03 (inactive)	9% (inactive)	4.64% (inactive)
COc1ccccc1C(=O)c1cc2ccc(O)cc2oc1=O	103% (inactive)	110% (inactive)	105% (inactive)	100% (inactive)	100% (inactive)	57.1	147% (inactive)	12.8% (inactive)	99.2% (inactive)	1% (inactive)	-2.87% (inactive)	5.05% (inactive)	104% (inactive)	0.03 (inactive)	-208% (inactive)	-14.7% (inactive)
O=C(O)CCCCCCCC(=O)O	100% (inactive)	99.9% (inactive)	90% (inactive)	117% (inactive)	97.5% (inactive)	58.5	171% (inactive)	-6.77% (inactive)	101% (inactive)	4% (inactive)	12.5% (inactive)	0.2% (inactive)	99% (inactive)	0.14 (inactive)	-18% (inactive)	24% (inactive)
CC(=O)OCC(=O)C1=CCC2C3CCC4=CC(=O)C=CC4(C)C3(F)C(OC(C)=O)CC12C (stereo not given)	99.8% (inactive)	101% (inactive)	106% (inactive)	84.3% (inactive)	105% (inactive)	59	180% (inactive)	6.29% (inactive)	87.6% (inactive)	7% (inactive)	-3.56% (inactive)	6.47% (inactive)	96.2% (inactive)	0.18 (inactive)	9% (inactive)	-11.5% (inactive)
CC(C)CC(NC(=O)C(NC(=O)OC(C)(C)C)C(C)C)C(=O)NC(CCC(=O)OCc1ccccc1)C(N)=O (stereo not drawn) (Boc-Val-Leu-Glu(OBn)-NH2; configuration not given here)	99.6% (inactive)	98.9% (inactive)	95.9% (inactive)	84.3% (inactive)	93.1% (inactive)	65	186% (inactive)	3.49% (inactive)	94.3% (inactive)	0% (inactive)	2.78% (inactive)	-7.35% (inactive)	101% (inactive)	0.41 (inactive)	11% (inactive)	22.4% (inactive)
